Results filed as inconclusive are left out. Calls of active or inactive are those of the source. Unless noted, calls come from the whole dose curve; as a rule, active = well fitted curve in the direction sought with a large enough effect; inconclusive = small, poorly fitted or top-dose-only effect, or another doubt; inactive = no such curve, though single readings can be large; an effect the other way counts as inactive or inconclusive.
Legend:
[1] = Cell Viability - BJ (AID 421; calls by dose curve;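 note: potency is the fitted concentration of half-maximal effect; cells exposed to compound for 40 hours at 37 °C before readout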); settings: BJ fibroblast viability, qHTS
In short: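 Quantitative HTS: ATP depletion in BJ cells after 40 hr compound exposure in complete culture medium, detected with CellTiter-Glo; AC50 from standard Hill fits.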

[2] = Cell Viability - Hek293 (AID 427;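 active = compounds whose dose-response curve shows a full or clear partial loss of cell viability, called from curve shape rather than a numeric limit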;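 note: potency is the fitted concentration of half-maximal effect; cells exposed to compound for 40 hours at 37 °C before reading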); settings: qHTS
In short: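 AC50 values derive from Hill-modelled concentration-response of ATP-based luminescence, normalized between DMSO-only and 100 uM tamoxifen controls. Cells were exposed in complete culture medium for 40 hr at 37 °C before detection.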

[3] = Cell Viability - HepG2 (AID 433; calls by dose curve;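 note: potency is the fitted concentration of half-maximal effect; potency for ATP loss meaning cytotoxicity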); settings: qHTS
In short: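 HepG2 hepatocellular carcinoma cells (1500/well) were treated with compounds for 40 h at 37 °C in complete medium; intracellular ATP was read by CellTiter-Glo luminescence. Data were normalized to DMSO and 100 uM tamoxifen, and AC50 came from Hill fits.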

[4] = Cell Viability - MRC5 (AID 434; calls by dose curve;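 note: potency is the fitted concentration of half-maximal effect; potency reflects cytotoxicity seen as loss of intracellular ATP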); settings: MRC5 lung fibroblast viability, qHTS
In short: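 MRC5 normal human lung fibroblasts (1500/well) were treated with compounds for 40 hr at 37 °C in complete medium, and viable cells were measured as intracellular ATP by CellTiter-Glo luminescence. AC50 came from Hill fits, normalized to DMSO and 100 uM tamoxifen.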

[5] = Cell Viability - SK-N-SH (AID 435; calls by dose curve;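 note: potency is the fitted concentration of half-maximal effect; compound exposure lasted 40 h at 37 °C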); settings: SK-N-SH neuroblastoma cell viability qHTS
In short: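 SK-N-SH human neuroblastoma cells (1500/well) were exposed to compounds in complete medium for 40 h at 37 °C, and intracellular ATP was then measured by CellTiter-Glo luminescence. AC50 was taken from Hill fits, normalized to DMSO and 100 uM tamoxifen.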

[6] = Cell Viability - N2a (AID 540); settings: N2a mouse neuroblastoma cell viability; at 92.2 µM (top of the series);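 note: plate controls were DMSO alone for no effect and tamoxifen control for full effect; nearly all actives have a fitted effect of over 45% in size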
In short: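 First, 1500 N2a cells per well incubate 5 hr at 37 °C; next, compounds are added and incubated 40 hr at 37 °C; finally CellTiter-Glo is added and luminescence read after 20 min, with AC50 derived by Hill modeling.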

[7] = Cell Viability - HUV-EC-C (AID 542); note: % is set by controls: 0 for no effect and ±100 for the full control effect; nearly all actives have a fitted effect of over 35% in size
In short: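 Decrease in cellular ATP, quantified by luciferase luminescence, reflects toxicity in normal human vascular endothelial HUV-EC-C cells given compound for 40 hr in complete culture medium. Values are AC50s from concentration-response curves.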

[8] = Cell Viability - H-4-II-E (AID 543); note: % is set by controls: 0 for no effect and ±100 for the full control effect; nearly all actives have a fitted effect of over 35% in size
In short: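 Here, cytotoxicity is measured in the rat hepatoma line H-4-II-E as loss of intracellular ATP after 40 hr compound treatment, detected by luciferase luminescence.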

[9] = Cell Viability - SH-SY5Y (AID 544); settings: SH-SY5Y neuroblastoma cell viability; viability change, negative = cytotoxic: at 92.2 µM (top of the series); note: nearly all actives have a fitted effect of over 55% in size
In short: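 Cytotoxicity is scored as a concentration-dependent fall in intracellular ATP in human SH-SY5Y cells treated 40 hr in complete culture medium. Potency is expressed as AC50 from a Hill equation fit.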

[10] = Cell Viability - Renal Proximal Tubule (AID 545); settings: renal proximal tubule cells viability; at 91.7 µM (top of the series), primary cells of rat origin unless noted; note: nearly all actives have a fitted effect of over 40% in size
In short: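 Primary rat renal proximal tubule cells (1000/well) were treated with compounds for 40 hr at 37 °C in complete medium. Intracellular ATP was measured by CellTiter-Glo luminescence, and AC50 values came from Hill-equation fits of concentration-response data.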

[11] = Cell Viability - Mesenchymal (AID 546);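 note: cells exposed to compound for 40 hours before reading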
In short: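 Normal human renal glomerulus-derived kidney mesenchymal cells, 1000 per well in complete medium, were treated with compounds for 40 hr at 37 °C. Viability was read as intracellular ATP by CellTiter-Glo luminescence; AC50 values came from Hill-equation fits of qHTS concentration-response data.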

[12] = Cellular Toxicity (caspase-3) Jurkat (AID 655); settings: Jurkat caspase-3 activation, luminescence, DMSO = 0%, tamoxifen = 100%; at 92.2 µM (top of the series);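 note: cells exposed to compound for 16 h at 37 °C before reading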
In short: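 Jurkat cells (5000/well) in complete medium were treated with compounds for 16 hr at 37 °C, then Caspase-Glo 3/7 luminescence was read after 20 min at room temperature. Data normalized to DMSO (basal) and 100 uM tamoxifen (100%); AC50 from Hill fit.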

[13] = Cellular Toxicity (caspase-3) HUV-EC-C (AID 656)
In short: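 HUV-EC-C endothelial cells, 1000/well, were pre-incubated 5 hr at 37°C, then exposed to compounds for 16 hr at 37°C. Caspase-Glo 3/7 luminescence was read after 20 min at room temperature. AC50 came from Hill fits, normalized to DMSO and 100 uM tamoxifen.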

[14] = Cellular Toxicity (caspase-3) SHSY5Y (AID 657)
In short: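 SH-SY5Y human neuroblastoma cells (1500/well) were treated with compounds for 16 h at 37 °C, then Caspase-Glo 3/7 luminescence was read after 1 h at room temperature. Data normalized to DMSO and 10 uM staurosporine; AC50 from Hill fits.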

[15] = Cellular Toxicity (caspase-3) BJ (AID 658)
In short: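 Luminescent aminoluciferin-substrate cleavage reports caspase 3/7 activity in normal human BJ fibroblasts after 16 hr compound exposure at 37 °C. Normalized to DMSO (basal) and 10 uM staurosporine (100%); AC50 from Hill fit of concentration-response.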

[16] = Cellular Toxicity (caspase-3) MRC-5 (AID 659)
In short: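 Luminescence from caspase-cleaved aminoluciferin substrate (Caspase-Glo 3/7, 1 hr RT) reports caspase 3/7 activity in MRC-5 lung fibroblasts after 16 hr compound exposure. Normalized to DMSO basal and 10 uM staurosporine as 100%; AC50 from Hill fits.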

[17] = Cellular Toxicity (caspase-3) Mesangial (AID 660);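 note: combined caspase 3 and 7 activity read by Caspase-Glo luminescence; cells exposed to compound for 16 h before the caspase read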
In short: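 Concentration-response qHTS: compound-induced rise in caspase 3/7 luminescence in human mesangial cells after 16 h, normalized to DMSO and 100 uM tamoxifen controls.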

[18] = Cellular Toxicity (caspase-3) SK-N-SH (AID 661)
In short: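 Caspase 3/7 activation is measured as a luminescence increase from aminoluciferin released by substrate cleavage in SK-N-SH cells after 16 hr compound treatment; values are AC50 from concentration-response curves.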

[19] = Cellular Toxicity (caspase-3) H-4-II-E (AID 663);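 note: cells exposed to compound for 16 hr before readout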
In short: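 Luminescence from caspase-cleaved aminoluciferin substrate, read 20 min after reagent addition, reports caspase 3/7 activation in rat H-4-II-E cells after 16 hr compound exposure. Normalized to DMSO (basal) and 100 uM tamoxifen (100%); AC50 from Hill fits.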

[20] = Cellular Toxicity (caspase-3) Hek293 (AID 664);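 note: cells exposed to compound for 16 h at 37 °C before readout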
In short: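 Activation of caspase-3/7 is measured as increased luminescence from cleaved peptide-aminoluciferin substrate in HEK293 cells treated 16 hours at 37 °C. AC50 values come from Hill-equation fits of concentration-response data.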

[21] = Cellular Toxicity (caspase-3) N2a (AID 665); settings: N2a cells, luminescence, normalized: DMSO 0%, 10 µM staurosporine 100%; at 92.2 µM (top of the series);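 note: compound exposure lasted 16 h at 37 °C before readout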
In short: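 Plated mouse neuroblastoma N2a cells received titrated compounds for 16 h in complete medium. Caspase activity was then detected with a peptide-aminoluciferin luminescent reagent.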

[22] = Cellular Toxicity (caspase-3) NIH 3T3 (AID 666);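 note: 0% = DMSO basal and 100% = 100 µM tamoxifen stimulation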
In short: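 Concentration-response qHTS in NIH 3T3 mouse fibroblasts scores caspase-3/7 activation as rising luminescence after 16 hr compound exposure. Signals are scaled between DMSO-only and 100 uM tamoxifen.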

[23] = Cellular Toxicity (caspase-3) Renal Proximal Tubule (AID 667); settings: renal proximal tubule cells; at 91.7 µM (top of the series), primary cells freshly taken from rat, solvent-only wells 0%, staurosporine 100% unless noted;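 note: cells exposed to compound for 16 hours at 37 °C before detection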
In short: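 Primary rat proximal tubule cells, 1000/well, 5 h plating at 37 °C, then compound 16 h at 37 °C. Caspase-Glo 3/7 reagent, 1 h RT, luminescence. Normalized to DMSO (basal) and 10 uM staurosporine (100%); Hill-fit AC50.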

CCCOC(=O)c1ccccc1C(=O)OCCC
inactive: Potency [1] > 92 µM | Potency [2] > 92 µM | Potency [3] > 92 µM | Potency [4] > 92 µM | Potency [5] > 92 µM | activity change, negative = cytotoxicity [6] -15% | Potency [7] | Potency [8] | Potency [9] | activity change, negative = cytotoxicity [10] -1.75% | outcome [11] | caspase-3 activation [12] -1.2% | outcome [13] | outcome [14] | outcome [15] | outcome [16] | outcome [17] | outcome [18] | outcome [19] | outcome [20] | caspase-3 activation [21] 2.99% | outcome [22] | caspase-3 activation [23] 0.709%

— PubChem BioAssay (NCATS)
